Source: PubChem
HT1080 IDH1KD tx = kills HT-1080 cells with IDH1 knockdown | 360,000 tested, 2% active | Potency, µM (titrated, usually from 46.1 µM), for the others: at the top dose activity, negative = toxicity, usual class: cytotoxic | AID 686971 | HT-1080 IDH1 knockdown viability, ATP luminescence, 48 h;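 note: potency is the fitted concentration of half-maximal effect; 0% = DMSO wells and -100% = cell-free medium wells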
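HT-1080-IDH1KD cells (IDH1 knocked down), 750/well in RPMI with 5% FBS, treated with compound 48 h at 37 degrees C. Viability by CellTiter-Glo luminescence, normalised to DMSO and no-cell wells; concentration-response curves classed.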
IL1B secr inh = blocks inflammasome-driven IL-1 beta release; THP-1 LPS/ATP IL-1B secretion, AlphaLISA, 16 h; active compounds read low; 360,000 tested, 4.7% active; activity change, % at 57.5 µM; in the data active = activity change below about -50%; inconclusive = mostly about -30% to -49%
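Secreted IL-1B measured by AlphaLISA bead assay after 16 h compound exposure of THP-1 cells; compounds (final up to 57.5 uM) added 1 h before LPS (250 ng/mL) and ATP (1.25 mM) stimulation; lower signal means less secretion.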
DT40 TDP1 CPT = DT40-hTDP1 cell growth loss with CPT; chicken DT40 Tdp1-/-;hTDP1 cells + 20 nM CPT, ATP luminescence, 48 h; Potency, µM (series often up to 46.2 µM), without a hit: at the highest dose activity change, negative = growth inhibition, actives largely listed as inhibitors; 420,000 tested, 12% active; AID 686979; note: potency is the fitted concentration of half-maximal effect; nearly all actives have a fitted effect of over 55% in size
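Chicken DT40 Tdp1-/- cells stably complemented with human TDP1 were seeded at 400 cells/well in medium containing 20 nM camptothecin, exposed to pin-transferred compounds, and grown at 37 °C for at least 48 hr. Viability was read as ATP luminescence.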
HT1080NT lethal = kills 2HG-producing HT-1080-NT fibrosarcoma cells. AID 686970. 360,000 tested, 1.6% active. HT-1080-NT fibrosarcoma viability, CellTiter-Glo ATP luminescence, 48 h. Potency, µM (highest dose often 46.1 µM), for inactives: at the top dose activity, negative = less viability, usual class: cytotoxic;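 note: NT is the 2HG producing partner of a matched IDH1 knockdown line; potency is the fitted concentration of half-maximal effect; 0% = DMSO-treated cells and -100% = media-only wells without cells; nearly all actives have a fitted effect of over 55% in size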
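Read-out is CellTiter-Glo luminescence after 10 minutes at room temperature, following 48 hours' compound treatment of HT-1080-NT cells (750 cells/well, RPMI, 5% FBS, 37 degrees C).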
TDP1 cell noCPT = qHTS for Inhibitors of human tyrosyl-DNA phosphodiesterase 1 (TDP1): qHTS in cells in absence of CPT; 420,000 tested, 15% active; DT40 Tdp1-/- hTDP1 cells, no CPT, ATP luminescence, 48 h; Potency, µM (top dose mostly 46.2 µM), without a hit: at the highest dose activity change, negative = growth inhibition, usual class: inhibitors; note: potency is the fitted concentration of half-maximal effect; nearly all actives have a fitted effect of over 55% in size
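Cells were dispensed at 400 per well, compounds added by pin tool, plates incubated ≥48 hr at 37 °C, then CellTiter-Glo added for 30 min at room temperature before luminescence reading. Line: DT40 Tdp1-/- complemented with hTDP1; camptothecin omitted.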
ELG1 DNA repair = inhibitors of ELG1-dependent DNA repair in HEK293T cells | 330,000 tested, 2.3% active | Potency, µM (series often up to 46.1 µM), for inactives: at the top dose activity change, negative = inhibition, actives largely listed as inhibitors | HEK293T ELG1-luciferase reporter, luminescence, 16 h; DNA damage induced by 5-fluorouridine; note: potency is the fitted concentration of half-maximal effect; nearly all actives have a fitted effect of over 55% in size
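Quantitative HTS, concentration-response format. 2,000 cells/well co-treated with 5-fluorouridine and compound, 16 hr in 5% CO2 at 37 °C; ONE-Glo luminescence read after 30 min.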
Active calls of the source: *; ? = inconclusive; nt = no result shown. A selection: hits, their analogues and other compounds. The true share with any hit is near 19%. Unless noted, calls come from the whole dose curve; as a rule, active = well fitted curve in the direction sought with a large enough effect; inconclusive = small, poorly fitted or top-dose-only effect, or another doubt; inactive = no such curve, though single readings can be large; an effect the other way counts as inactive or inconclusive. Unless noted, % is set by controls: 0 for no effect and ±100 for the full control effect.

SMILES	HT1080 IDH1KD tx	IL1B secr inh	DT40 TDP1 CPT	HT1080NT lethal	TDP1 cell noCPT	ELG1 DNA repair
C[C@H](CO)N1C[C@H](C)[C@@H](CN(C)S(=O)(=O)c2ccc(F)cc2)Oc2c(NC(=O)Nc3ccc(C(F)(F)F)cc3)cccc2C1=O	-21%	-51*	?	-28%	?	?
CCCn1cnc2scc(-c3ccc(C)c(C)c3)c2c1=O	-11%	8	?	-1%	21µM*	-11%
O=C(COC(=O)/C=C/c1ccc(F)cc1)NCc1ccco1	2%	-12	10%	6%	5%	0%
Cc1ccc(-c2nn(-c3ccccc3)cc2/C=N/NC(=O)c2ccncc2)o1	?	-16	?	-26%	23µM*	?
c1ccc(-c2ccc(N3CC[C@@]4(CCCNC4)C3)cc2)cc1	nt	nt	18µM*	nt	21µM*	nt
COc1ccc(NC(=O)CC2C(=O)N(c3ccc(C)cc3)C(=O)N2C2CCCC2)cc1 (stereo unspecified)	nt	nt	?	nt	-30%	nt
O=C(Oc1cccc(/C=N/Nc2nc(Nc3ccccc3)nc(N3CCOCC3)n2)c1)c1ccco1	?	1	21µM*	-28%	23µM*	9.2µM*
CC1(C)CC(=O)N(CC(=O)NCc2ccccc2)c2ccccc2S1(=O)=O	9%	0	20%	5%	-3%	13%
CNc1nc(Oc2cccc(F)c2)c2sccc2n1	1%	24	-24%	15%	-26%	nt
COc1ccccc1NC(=O)C/C(C)=N/NC(=O)C12CC3CC(CC(C3)C1)C2	-1%	20	?	-5%	-2%	10%
CCOC(=O)c1ccc(/[N+]([O-])=C/c2ccccc2)cc1	-1%	-19	13µM*	-3%	?	?
CCN1C(=O)[C@H]2[C@@H](c3ccc(SC4CCCCC4)c(OC)c3)N3CCCC[C@@]3(C(=O)OC)[C@H]2C1=O	?	0	?	-28%	23µM*	7%
Cc1nc2ccccc2n1CSc1ccccc1	-21%	-13	-29%	0%	?	-2%
CSc1ccc(NC(=O)NN(c2ccccc2)C2CCS(=O)(=O)C2)cc1 (stereo unspecified)	-9%	3	2%	1%	-28%	nt
CCOC(=O)c1[nH]c2cc3c(cc2c1NC(=O)CN1CCCC1)OCO3	9%	6	-7%	11%	?	7%
COC(=O)CCNC(=O)c1ccc2nc(Cc3ccc(OC)c(OC)c3)oc2c1	-2%	18	?	1%	-16%	?
C/C(=N/NC(=O)c1cccc(C)c1)c1c(O)cc(C)oc1=O	-2%	-8	?	-5%	23µM*	?
O=C(CSc1nc(C2CCCCC2)nc2ccccc12)NCc1ccco1	-17%	-82*	?	?	21µM*	5%
Cc1cccc(C)c1NC(=O)Cn1c(=O)n(CCCS(=O)(=O)C2CCCCC2)c(=O)c2ccccc21	nt	nt	-3%	nt	?	nt
C=CCNc1nc(NCc2ccccc2)c(C#N)c2c1CN(C)CC2	?	?	18µM*	?	?	-23%
